Laboratory results reported in PubChem BioAssay AID1942 (Johns Hopkins Ion Channel Center, 2009).
In all, about 2,400 compounds went through this assay and about 580 (24%) were called active. Not all results are given here. Unmarked numbers belong to inactive results.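 How the source made its calls: active means activity change at or above the mean plus 3 SD of buffer wells without dofetilide, per plate; inactive means the rest.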

target: Potassium voltage-gated channel subfamily KQT member 2 (Rattus norvegicus) (UniProt O88943); assay: KCNQ2 potentiation in CHO cells – cell-based, FluxOR thallium flux, counter-screen for hERG block protector project, confirmation (AID 1942); conditions: FluxOR thallium flux fluorescence, at 10 µM, stronger effect = higher value;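 further: normalized value minus buffer-control mean plus three SD of buffer wells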
Sequence (O88943 whole entry, looked up): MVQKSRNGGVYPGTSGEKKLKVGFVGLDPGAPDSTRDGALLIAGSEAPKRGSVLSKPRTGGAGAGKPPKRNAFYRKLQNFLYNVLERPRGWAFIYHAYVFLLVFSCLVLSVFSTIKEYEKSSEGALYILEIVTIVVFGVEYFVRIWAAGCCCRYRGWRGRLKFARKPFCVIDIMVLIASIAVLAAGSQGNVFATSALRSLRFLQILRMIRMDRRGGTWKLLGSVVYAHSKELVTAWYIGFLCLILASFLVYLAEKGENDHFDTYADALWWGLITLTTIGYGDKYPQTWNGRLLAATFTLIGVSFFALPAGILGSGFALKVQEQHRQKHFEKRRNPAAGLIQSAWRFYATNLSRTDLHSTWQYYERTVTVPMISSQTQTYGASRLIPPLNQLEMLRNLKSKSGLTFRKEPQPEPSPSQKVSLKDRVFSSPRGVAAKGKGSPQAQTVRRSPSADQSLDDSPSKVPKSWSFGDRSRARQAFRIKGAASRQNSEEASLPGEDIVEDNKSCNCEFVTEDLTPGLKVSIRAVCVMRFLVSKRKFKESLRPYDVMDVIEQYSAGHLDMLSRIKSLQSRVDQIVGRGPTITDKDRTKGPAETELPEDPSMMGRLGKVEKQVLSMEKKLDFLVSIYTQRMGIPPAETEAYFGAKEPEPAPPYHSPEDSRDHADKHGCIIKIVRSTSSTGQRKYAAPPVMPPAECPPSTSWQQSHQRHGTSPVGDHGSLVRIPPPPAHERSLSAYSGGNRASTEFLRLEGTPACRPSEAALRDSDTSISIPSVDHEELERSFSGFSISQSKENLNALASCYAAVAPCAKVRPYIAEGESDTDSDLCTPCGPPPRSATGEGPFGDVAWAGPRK

SMILES	activity change, less the hit threshold
CCOC(=O)c1n[nH]n2c1nc(=S)c1ccccc12	49.6% (active)
COC(=O)c1ccnc(/C=N/O)c1	-13%
COc1ccc(S(=O)(=O)N2CCN(C(=O)CNC(=O)c3ccc4c(c3)OCO4)CC2)cc1	-12.9%
CCOC(=O)NC(=O)/C(C#N)=N\Nc1ccc(Cl)cc1	-17.6%
CC(=O)OCC1O[C@@H](O[C@@H]2C[C@H]3C(C)(C)[C@H](OC(C)=O)CC[C@]3(C)[C@H]3CC[C@]45C[C@]4(CC[C@H]5[C@@H](C)C[C@@H](O)[C@H](O)C(C)(C)O)[C@@]32C)[C@H](O)[C@@H](O)[C@@H]1O (some centres undefined)	1% (active)
Cn1c2ccccc2c(=O)c2c(=O)n(Cc3ccco3)c(-c3ccc(Cl)cc3Cl)nc21	-29.7%
Oc1c(Cl)cc(CN2CCCCC2)c2cccnc12	-12.8%
Cc1nc2c(C(=O)NCCc3ccccc3)c[nH]n2c(=O)c1Cl	-7.3%
Cc1cccc(OCC(=O)NC(=S)N2CCCc3ccccc32)c1	-23.9%
C/C(=C/CCC(C)[C@H]1CC[C@@]2(C)C3=C(CC[C@]12C)[C@@]1(C)CCC(=O)C(C)(C)[C@@H]1CC3)C(=O)O (some centres undefined)	-36.3%
COC(=O)CNc1nc(Cl)nc(Nc2ccc(C)cc2)n1	-22.2%
O=S(=O)(NCc1ccc(Cl)cc1Cl)c1ccc(N2CCOCC2)nc1	-15%
O=C(O)C1C2CCC(O2)C1C(=O)Nc1ccc(F)c(Cl)c1 (centres undefined)	-21%
COC(=O)c1sccc1NC(=S)N1CC(C)CC(C)C1 (centres undefined)	-25%
O=C(Cn1cncn1)c1ccccc1Br	-24%
C/C(=N\Nc1nc2ccccc2nc1C)c1ccccc1O	7.3% (active)
CSc1nc2ccc(S(=O)(=O)N3CCc4ccccc43)cc2s1	-21.8%
COc1ccc(OC)c(NC(=O)C(=S)NC2CCCCC2)c1	-21.2%
COc1cccc(N2CCN(CC(=O)NC(=O)NCc3ccco3)CC2)c1	-11.4%
O=C(O)c1cc(/C=N\O)ccc1OCc1ccccc1	-16.1%
CCOC(=O)NC(=S)Nc1ccc(C(C)(C)C)cc1Br	2.1% (active)
NNC(=O)CNc1ccccc1Cl	-15.1%
Cn1ncc2c(NNC(=O)c3ccc(O)cc3)ncnc21	-24.5%
O=C(COc1ccc2c3c(c(=O)oc2c1)CCC3)NCC1CCC(C(=O)O)CC1 (centres undefined)	-17.1%
